In PubChem BioAssay (EPA / NIEHS):
“And” between values parts separate entries of the source, which are not always exact repeats. Identical values can stand only once. The source holds several records for some structures; these can differ, active in one and inactive in another. The source made the active and inactive calls. Rule for the calls: active = hit-call score of the fitted dose curve at least 0.9, where 1 is the maximum; inactive = score below 0.9.

How the values were obtained:
Settings in all cases: mRNA level, 48 h; actives raise or lower the signal
[1] = read-out: flavin-containing dimethylaniline monooxygenases 3 (FMO3), FMO3 (gene 2328); assay: LTEA_HepaRG_FMO3: Life Technologies and Expression Analysis (LTEA) Assay for flavin-containing dimethylaniline monooxygenases 3 (FMO3) using HepaRG (AID 2283453)
Summary of the method: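 FMO3 transcript quantified by TaqMan qRT-PCR against three housekeeping genes after 48 h chemical exposure of HepaRG cells. Eight-point half-log series, top 100 uM, 0.5% DMSO vehicle; phenobarbital 1mM induction control; up- or down-regulation fitted.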

[2] = read-out: Cytochrome P450 (CYP1A1), CYP1A1 (gene 1543); assay: LTEA_HepaRG_CYP1A1: Life Technologies and Expression Analysis (LTEA) Assay for Cytochrome P450 (CYP1A1) using HepaRG (AID 2283454)
Summary of the method: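 Differentiated human HepaRG cells, after 48 h plating, exposed in duplicate for 48 h in serum-free induction medium to 8 half-log concentrations up to 100 uM in 0.5% DMSO. CYP1A1 mRNA by qRT-PCR, normalized to ACTB/GAPDH/POLR2A; bidirectional fit versus DMSO.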

[3] = read-out: CFLAR gene, CFLAR (gene 8837); assay: LTEA_HepaRG_CFLAR: Life Technologies and Expression Analysis (LTEA) Assay for CFLAR gene using HepaRG (AID 2283455)
Summary of the method: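 Transcript level by qRT-PCR (normalized to ACTB, GAPDH and POLR2A) after 48 h chemical exposure of HepaRG cells, top concentration 100 uM with half-log steps, 0.5% DMSO vehicle, duplicates; fitted bidirectionally against DMSO baseline.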

[4] = read-out: Forkhead box O1 (FOXO1), FOXO1 (gene 2308); assay: LTEA_HepaRG_FOXO1: Life Technologies and Expression Analysis (LTEA) Assay for Forkhead box O1 (FOXO1) using HepaRG (AID 2283456)
Summary of the method: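 FOXO1 transcript quantified by qRT-PCR after 48 h chemical exposure (top 100 uM, half-log steps, 0.5% DMSO) of HepaRG cells, housekeeping-normalized (ACTB/GAPDH/POLR2A). Changes fitted in both directions relative to vehicle.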

[5] = read-out: growth arrest and DNA damage 45 (GADD45A), GADD45A (gene 1647); assay: LTEA_HepaRG_GADD45A: Life Technologies and Expression Analysis (LTEA) Assay for growth arrest and DNA damage 45 (GADD45A) using HepaRG (AID 2283458)
Summary of the method: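 Transcript induction or loss, quantified by TaqMan qRT-PCR against three housekeeping genes, is the read-out. HepaRG cells received chemicals for 48 h across eight half-log concentrations from 100 uM in 0.5% DMSO; gain and loss fitted relative to DMSO.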

[6] = read-out: Forkhead box O3 (FOXO3), FOXO3 (gene 2309); assay: LTEA_HepaRG_FOXO3: Life Technologies and Expression Analysis (LTEA) Assay for Forkhead box O3 (FOXO3) using HepaRG (AID 2283459)
Summary of the method: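 FOXO3 transcript measured by qRT-PCR (normalized to ACTB, GAPDH, POLR2A) after 48 h exposure of HepaRG cells in serum-free induction medium. Duplicates, eight half-log concentrations up to 100 uM, 0.5% DMSO; gain or loss fitted against DMSO.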

[7] = read-out: ABC Transporter (ABCB1), ABCB1 (gene 5243); assay: LTEA_HepaRG_ABCB1: Life Technologies and Expression Analysis (LTEA) Assay for ABC Transporter (ABCB1) using HepaRG (AID 2283460)
Summary of the method: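 ABCB1 transcript level measured by TaqMan qRT-PCR against three housekeeping genes after 48 h chemical exposure of differentiated HepaRG cells. Top concentration 100 uM, half-log steps, eight points, 0.5% DMSO vehicle; bidirectional fit relative to DMSO.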

[8] = read-out: growth arrest and DNA damage 45 (GADD45B), GADD45B (gene 4616); assay: LTEA_HepaRG_GADD45B: Life Technologies and Expression Analysis (LTEA) Assay for growth arrest and DNA damage 45 (GADD45B) using HepaRG (AID 2283461)
Summary of the method: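 Differentiated human HepaRG cells in serum-free induction medium exposed 48 h in duplicate to eight concentrations, top 100 uM, half-log steps, 0.5% DMSO. GADD45B mRNA by TaqMan qRT-PCR, normalized to ACTB, GAPDH, POLR2A; bidirectional fit versus DMSO.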

[9] = read-out: ABC Transporter (ABCC3), ABCC3 (gene 8714); assay: LTEA_HepaRG_ABCC3: Life Technologies and Expression Analysis (LTEA) Assay for ABC Transporter (ABCC3) using HepaRG (AID 2283462)
Summary of the method: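 Differentiated human HepaRG cells exposed 48 h in serum-free induction medium, 0.5% DMSO vehicle, 8-point half-log series to 100 uM in duplicate. ABCC3 mRNA by qRT-PCR, normalised to ACTB, GAPDH, POLR2A; bidirectional fit vs DMSO.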

[10] = read-out: ABC Transporter (ABCB11), ABCB11 (gene 8647); assay: LTEA_HepaRG_ABCB11: Life Technologies and Expression Analysis (LTEA) Assay for ABC Transporter (ABCB11) using HepaRG (AID 2283463)
Summary of the method: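 ABCB11 transcript levels quantified by TaqMan qRT-PCR against three housekeeping genes after 48 h chemical exposure of HepaRG cultures. Concentrations up to 100 uM in half-log steps, 0.5% DMSO vehicle; both induction and suppression scored.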

[11] = read-out: ABC Transporter (ABCC2), ABCC2 (gene 1244); assay: LTEA_HepaRG_ABCC2: Life Technologies and Expression Analysis (LTEA) Assay for ABC Transporter (ABCC2) using HepaRG (AID 2283464)
Summary of the method: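 Differentiated HepaRG cells in serum-free induction medium exposed 48 h to eight half-log concentrations up to 100 uM, 0.5% DMSO, in duplicate. ABCC2 mRNA measured by qRT-PCR (TaqMan, Fluidigm), normalized to ACTB, GAPDH and POLR2A. Fitted in both directions against DMSO.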

[12] = read-out: Broad substrate specificity ATP-binding cassette transporter ABCG2 (Homo sapiens) (UniProt Q9UNQ0); assay: LTEA_HepaRG_ABCG2: Life Technologies and Expression Analysis (LTEA) Assay for ABC Transporter (ABCG2) using HepaRG (AID 2283465)
Summary of the method: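 ABCG2 transcript was quantified by TaqMan qRT-PCR against three housekeeping genes in HepaRG cells. Cells were treated in duplicate for 48 h across an 8-point half-log series up to 100 uM, with 0.5% DMSO vehicle. Gain or loss versus DMSO was fit.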

[13] = read-out: ATP-citrate lyase (ACLY), ACLY (gene 47); assay: LTEA_HepaRG_ACLY: Life Technologies and Expression Analysis (LTEA) Assay for ATP-citrate lyase (ACLY) using HepaRG (AID 2283466)
Summary of the method: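 ACLY mRNA quantified by qRT-PCR on Fluidigm arrays against three housekeeping genes, after 48 h chemical treatment of HepaRG cells (top concentration 100 uM, half-log steps, 0.5% DMSO vehicle). Up- or down-regulation fitted relative to DMSO.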

[14] = read-out: Peroxisomal acyl-coenzyme A oxidase 1 (ACOX1) gene, ACOX1 (gene 51); assay: LTEA_HepaRG_ACOX1: Life Technologies and Expression Analysis (LTEA) Assay for Peroxisomal acyl-coenzyme A oxidase 1 (ACOX1) gene using HepaRG (AID 2283467)
Summary of the method: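 ACOX1 transcript levels were quantified by TaqMan qRT-PCR against three housekeeping genes after 48 h chemical exposure of differentiated human HepaRG cells. Exposure used eight half-log steps topping at 100 uM, 0.5% DMSO vehicle, in duplicate. Bidirectional curve fits were made relative to DMSO.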

[15] = read-out: Alkaline Phosphatase, Placental (ALPP) gene, ALPP (gene 250); assay: LTEA_HepaRG_ALPP: Life Technologies and Expression Analysis (LTEA) Assay for Alkaline Phosphatase, Placental (ALPP) gene using HepaRG (AID 2283468)
Summary of the method: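 HepaRG cells plated 48 h, then exposed in duplicate for 48 h in serum-free induction medium to 8-point half-log series from 100 uM in 0.5% DMSO. ALPP mRNA by TaqMan qRT-PCR, normalized to ACTB/GAPDH/POLR2A; bidirectional fit versus DMSO.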

[16] = read-out: Bcl-2 (BAD) gene, BAD (gene 572); assay: LTEA_HepaRG_BAD: Life Technologies and Expression Analysis (LTEA) Assay for Bcl-2 (BAD) gene using HepaRG (AID 2283469)
Summary of the method: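 Read-out: qRT-PCR of BAD mRNA, normalized to three housekeeping genes. Human HepaRG cultures got 48 h chemical exposure in 0.5% DMSO, duplicate eight-point half-log series topping at 100 uM. Gain or loss of signal fitted versus DMSO vehicle.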

[17] = read-out: Bcl-2 (BAX) gene, BAX (gene 581); assay: LTEA_HepaRG_BAX: Life Technologies and Expression Analysis (LTEA) Assay for Bcl-2 (BAX) gene using HepaRG (AID 2283470)
Summary of the method: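 Cells were thawed, plated for 48 h, moved to serum-free induction medium and dosed for 48 h (highest concentration 100 uM, half-log steps, 0.5% DMSO). Total RNA was then analysed for BAX expression by qRT-PCR.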

[18] = read-out: adenosine kinase (ADK) gene, ADK (gene 132); assay: LTEA_HepaRG_ADK: Life Technologies and Expression Analysis (LTEA) Assay for adenosine kinase (ADK) gene using HepaRG (AID 2283471)
Summary of the method: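 Read-out is ADK transcript level measured by qRT-PCR and normalised to three housekeeping genes. Cells are human HepaRG, dosed for 48 h at up to 100 uM in 0.5% DMSO. Gain or loss of signal is fitted against DMSO controls.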

[19] = read-out: Alpha-fetoprotein (AFP) gene, AFP (gene 174); assay: LTEA_HepaRG_AFP: Life Technologies and Expression Analysis (LTEA) Assay for Alpha-fetoprotein (AFP) gene using HepaRG (AID 2283472)
Summary of the method: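 Chemicals were tested on differentiated HepaRG cells for 48 hours at eight concentrations up to 100 uM, with 0.5% DMSO as vehicle. AFP expression was then quantified by qRT-PCR and analyzed for gain or loss relative to DMSO.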

Measured: AC50

Chain of Broad substrate specificity ATP-binding cassette transporter ABCG2 (Homo sapiens) (Q9UNQ0 whole entry, looked up): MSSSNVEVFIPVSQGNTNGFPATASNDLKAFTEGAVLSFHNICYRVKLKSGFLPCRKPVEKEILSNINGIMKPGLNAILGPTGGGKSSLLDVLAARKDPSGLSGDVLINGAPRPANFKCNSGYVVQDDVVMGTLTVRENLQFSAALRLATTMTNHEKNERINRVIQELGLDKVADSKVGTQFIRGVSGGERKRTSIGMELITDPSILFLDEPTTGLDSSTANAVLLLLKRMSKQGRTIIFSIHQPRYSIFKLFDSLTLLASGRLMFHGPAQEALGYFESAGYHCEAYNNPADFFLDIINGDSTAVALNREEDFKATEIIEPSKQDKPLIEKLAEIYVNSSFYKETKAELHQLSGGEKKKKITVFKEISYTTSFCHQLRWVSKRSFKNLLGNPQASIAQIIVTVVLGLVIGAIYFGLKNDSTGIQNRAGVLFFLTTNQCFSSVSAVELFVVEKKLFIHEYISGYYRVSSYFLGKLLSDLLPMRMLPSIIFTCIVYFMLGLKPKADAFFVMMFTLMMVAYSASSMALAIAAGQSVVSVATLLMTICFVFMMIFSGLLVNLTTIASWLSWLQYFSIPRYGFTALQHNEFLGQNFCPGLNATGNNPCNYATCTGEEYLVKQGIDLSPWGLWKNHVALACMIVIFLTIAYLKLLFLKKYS

CC1(c2ccc(Oc3ccccc3)cc2)OC(=O)N(Nc2ccccc2)C1=O (stereo not drawn)
inactive: [3] | [7] | [8] | [9] | [16]
active: [1] 24.4 µM | [2] 14.1 µM | [4] 50.2 µM | [5] 13 µM | [6] 4.78 µM | [10] 8.3 µM | [11] 79.3 µM | [12] 13.2 µM | [13] 3.66 µM | [14] 26.7 µM | [15] 11.2 µM | [17] 12.2 µM | [18] 73.7 µM | [19] 9.81 µM

CC(C)N(C(=O)COc1nnc(C(F)(F)F)s1)c1ccc(F)cc1
active: [1] 40.7 µM | [2] 50 µM | [10] 50 µM | [14] 19.4 µM | [19] 37.6 µM
inactive: all other assays above

CNC(=O)CSP(=S)(OC)OC
active: [2] 24.8 µM
inactive: all other assays above

Oc1cc(Cl)ccc1Oc1ccc(Cl)cc1Cl
inactive: [1] | [3] | [4] | [5] | [6] | [7] | [8] | [9] | [10] | [11] | [12] | [13] | [14] | [15] | [16] | [17] | [18] | [19]
active: [1] 85.1 µM | [2] 77.3 µM and 88.3 µM and 79.3 µM | [5] 10.1 µM | [6] 0.067 µM | [10] 73.3 µM and 75.5 µM | [19] 51 µM

CC(C)(C)C(O)C(Oc1ccc(Cl)cc1)n1cncn1 (stereo not drawn)
active: [2] 23.1 µM and 18.4 µM and 22 µM | [7] 4.64 µM and 7.44 µM and 3.5 µM | [10] 9.92 µM | [11] 2.47 µM | [13] 73.6 µM and 50 µM and 34.1 µM | [14] 1.25 µM | [19] 4.76 µM and 9.92 µM and 50 µM
inactive: [1] | [3] | [4] | [5] | [6] | [8] | [9] | [10] | [11] | [12] | [14] | [15] | [16] | [17] | [18]
